For 26 molecules, activation, outcome and max response results are on record in PubChem BioAssay (NCATS).

Values joined by “and” are separate entries in the source; they are usually repeats but may differ in a detail not shown here. Identical values can stand only once. Records with an inconclusive call do not appear. Active and inactive are the calls of the source. Unless noted, calls follow the shape of the full dose curve.

Test [1] has as its target Androgen receptor (Homo sapiens) (UniProt P10275). As to the kind of experiment: qHTS assay for small molecule agonists of androgen receptor signaling (AID 588515; active = well fitted curve in the direction sought with a large enough effect in the signal ratio, with a control signal flat; the % refers to the signal ratio; also: % is scaled to controls: 0 for no effect and ±100 for the full control effect). To be noted: AR-UAS-bla HEK293, beta-lactamase ratio, agonist 16 h; stronger effect = higher value. The method in brief:
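Stimulation of an AR-responsive β-lactamase reporter in GripTite HEK293 cells was measured after 16 h compound exposure at 37 °C, via CCF4 fluorescence after 2 h RT. EC50 from Hill fits, normalized to R1881 at 30 nM.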
In general terms: Quantitative high-throughput screening tests each substance at several concentrations.

Test [2] deals with Glucocorticoid receptor (Homo sapiens) (UniProt P04150). Briefly: qHTS assay for small molecule agonists of glucocorticoid receptor signaling (AID 588532; active = well fitted curve in the direction sought with a large enough effect in the signal ratio, with a control signal flat; the % refers to the signal ratio;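 also: 100% = dexamethasone at 0.1 µM and 0% = DMSO only wells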). To be noted: HeLa MMTV-bla, beta-lactamase ratio, agonist, 18 h; stronger effect = higher value; percent of dexamethasone control, DMSO zero. The method in brief:
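MMTV-bla HeLa, beta-lactamase reporter; medium with 1% charcoal/dextran-stripped FBS; cpds up to 92 uM, 18 h, 37 C; CCF4 readout 460/530 nm; Hill fit → EC50, efficacy vs 0.1 uM dexamethasone = 100%.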

The target of test [3] is Androgen receptor (Homo sapiens) (UniProt P10275). Briefly: qHTS assay for small molecule antagonists of androgen receptor signaling (AID 588516; active = well fitted curve in the direction sought with a large enough effect in the signal ratio, with a control signal flat, not every such curve was filed as active; the % refers to the signal ratio; also: % is scaled to controls: 0 for no effect and ±100 for the full control effect). To be noted: AR-UAS-bla HEK293, beta-lactamase ratio, antagonist mode, 16 h; series mostly up to 76.8 µM. The method in brief:
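HEK293 AR-UAS-bla cells, 10% dialyzed FBS medium; cpd titration + R1881 10 nM final, 16 h 37 C; CCF4 2 h RT; FRET ratio; IC50/efficacy via Hill fit.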

For test [4], the target named is Estrogen receptor (Homo sapiens) (UniProt P03372). Briefly: qHTS assay for small molecule agonists of estrogen receptor alpha signaling (AID 588514).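 Also: 0% = vehicle only and 100% = reference agonist; nearly all actives have a fitted effect of over 70% in size.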 The following applies: ER-alpha-UAS-bla HEK293, beta-lactamase ratio, 18 h, percent of full estradiol response, vehicle zero; series mostly up to 76.8 µM. The method in brief: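 Efficacy is expressed against 20 nM 17-beta-estradiol (100%) and DMSO basal (0%); EC50 from Hill equation. Assay: beta-lactamase reporter in ER-alpha-UAS-bla HEK 293 cells, 18 h compound incubation, CCF4 detection.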
Estrogen receptor (Homo sapiens), sequence (P03372 whole entry, looked up): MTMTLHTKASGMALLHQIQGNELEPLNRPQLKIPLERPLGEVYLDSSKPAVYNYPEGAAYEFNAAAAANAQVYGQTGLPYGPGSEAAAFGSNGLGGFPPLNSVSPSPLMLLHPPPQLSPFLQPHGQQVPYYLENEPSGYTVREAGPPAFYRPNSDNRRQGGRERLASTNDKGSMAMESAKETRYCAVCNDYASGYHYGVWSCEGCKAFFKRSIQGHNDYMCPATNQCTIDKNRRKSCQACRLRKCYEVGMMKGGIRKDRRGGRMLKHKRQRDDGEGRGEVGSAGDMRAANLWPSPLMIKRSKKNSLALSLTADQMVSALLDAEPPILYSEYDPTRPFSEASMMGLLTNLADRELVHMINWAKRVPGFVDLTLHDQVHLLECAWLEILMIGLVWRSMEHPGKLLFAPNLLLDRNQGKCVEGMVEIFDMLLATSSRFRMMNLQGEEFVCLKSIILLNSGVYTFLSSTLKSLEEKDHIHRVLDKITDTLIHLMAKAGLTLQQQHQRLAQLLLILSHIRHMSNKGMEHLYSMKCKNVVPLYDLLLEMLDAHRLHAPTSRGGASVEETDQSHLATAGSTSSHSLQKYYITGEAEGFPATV

Test [5] addresses Glucocorticoid receptor (Homo sapiens) (UniProt P04150). Briefly: qHTS assay for small molecule antagonists of glucocorticoid receptor signaling (AID 588533; active = well fitted inhibition curve with a large enough effect in the signal ratio, with a control signal flat, not every such curve was filed as active; the % refers to the signal ratio;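 also: cells stimulated with 2 nM dexamethasone as agonist; % is scaled to controls: 0 for no effect and ±100 for the full control effect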). To be noted: HeLa MMTV-bla, GRE beta-lactamase ratio, antagonist mode, 18 h; series mostly up to 76.8 µM. The method in brief: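 Antagonist-mode qHTS: compound titrations added to GRE-bla HeLa cells, then dexamethasone 2 nM final; 18 h, 37 C. CCF4 FRET fluorescence normalized to dexamethasone and DMSO; IC50 from Hill fit.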

For test [6], the target named is Bile acid receptor (Homo sapiens) (UniProt Q96RI1). As to the kind of experiment: qHTS assay for small molecule antagonists of farnesoid X receptor signaling (AID 588526). Also: % is scaled to controls: 0 for no effect and ±100 for the full control effect. The following applies: HEK293T FXR-UAS-bla, beta-lactamase ratio, antagonist mode; series mostly up to 76.7 µM. The method in brief:
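Concentration-response titrations were fitted to the Hill equation for half-maximal inhibition and maximal response, with data normalised to 50 uM chenodeoxycholic acid and DMSO control wells. Cells: FXR-UAS-bla HEK293T, dialyzed FBS.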

Test [7] in a line: qHTS assay for small molecule antagonists of peroxisome proliferator-activated receptor delta signaling (AID 588535).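 Also: cells co-treated with a PPAR-delta agonist as stimulator during compound exposure.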 The following applies: HEK293T PPARd-UAS-bla, beta-lactamase FRET ratio, 18 h; 460 nm channel. The method in brief: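 Inhibition of PPAR-delta response element-driven beta-lactamase expression is measured in HEK293T cells exposed to a compound titration series for 18 hrs at 37 C. Half-maximal inhibition comes from Hill equation fitting.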

Bile acid receptor (Homo sapiens), sequence (Q96RI1 whole entry, looked up): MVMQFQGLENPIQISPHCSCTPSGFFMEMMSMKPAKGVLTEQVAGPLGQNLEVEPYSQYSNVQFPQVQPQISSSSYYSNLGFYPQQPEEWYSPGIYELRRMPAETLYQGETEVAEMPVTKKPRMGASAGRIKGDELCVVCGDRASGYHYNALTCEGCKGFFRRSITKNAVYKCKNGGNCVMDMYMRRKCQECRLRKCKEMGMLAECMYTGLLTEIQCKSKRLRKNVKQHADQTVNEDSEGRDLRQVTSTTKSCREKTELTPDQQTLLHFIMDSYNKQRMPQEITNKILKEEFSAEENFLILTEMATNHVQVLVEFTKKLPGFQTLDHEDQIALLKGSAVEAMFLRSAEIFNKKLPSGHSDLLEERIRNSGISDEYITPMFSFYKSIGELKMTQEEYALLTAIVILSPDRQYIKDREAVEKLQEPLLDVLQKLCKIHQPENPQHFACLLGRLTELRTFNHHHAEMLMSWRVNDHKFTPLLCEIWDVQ
Glucocorticoid receptor (Homo sapiens), sequence (P04150 whole entry, looked up): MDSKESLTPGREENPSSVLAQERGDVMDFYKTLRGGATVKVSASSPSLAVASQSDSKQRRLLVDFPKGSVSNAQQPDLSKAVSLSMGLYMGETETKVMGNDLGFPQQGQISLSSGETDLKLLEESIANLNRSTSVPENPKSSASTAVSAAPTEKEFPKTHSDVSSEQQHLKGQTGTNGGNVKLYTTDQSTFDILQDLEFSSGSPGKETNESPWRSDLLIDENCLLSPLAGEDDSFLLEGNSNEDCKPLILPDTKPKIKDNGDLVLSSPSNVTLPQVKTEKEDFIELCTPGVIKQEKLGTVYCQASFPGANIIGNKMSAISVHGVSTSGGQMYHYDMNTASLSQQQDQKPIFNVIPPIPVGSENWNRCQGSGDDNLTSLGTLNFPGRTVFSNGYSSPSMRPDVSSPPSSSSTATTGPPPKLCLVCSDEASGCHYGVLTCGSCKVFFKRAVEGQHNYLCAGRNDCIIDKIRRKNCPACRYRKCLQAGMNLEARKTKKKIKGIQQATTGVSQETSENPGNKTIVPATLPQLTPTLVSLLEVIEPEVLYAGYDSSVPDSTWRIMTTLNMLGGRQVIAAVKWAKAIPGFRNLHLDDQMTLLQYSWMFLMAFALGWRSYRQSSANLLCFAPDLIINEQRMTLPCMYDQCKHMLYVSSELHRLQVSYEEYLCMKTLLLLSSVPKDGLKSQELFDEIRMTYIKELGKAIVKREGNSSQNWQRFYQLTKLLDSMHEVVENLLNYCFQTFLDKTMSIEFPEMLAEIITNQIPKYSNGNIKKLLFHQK
Androgen receptor (Homo sapiens), sequence (P10275 whole entry, looked up): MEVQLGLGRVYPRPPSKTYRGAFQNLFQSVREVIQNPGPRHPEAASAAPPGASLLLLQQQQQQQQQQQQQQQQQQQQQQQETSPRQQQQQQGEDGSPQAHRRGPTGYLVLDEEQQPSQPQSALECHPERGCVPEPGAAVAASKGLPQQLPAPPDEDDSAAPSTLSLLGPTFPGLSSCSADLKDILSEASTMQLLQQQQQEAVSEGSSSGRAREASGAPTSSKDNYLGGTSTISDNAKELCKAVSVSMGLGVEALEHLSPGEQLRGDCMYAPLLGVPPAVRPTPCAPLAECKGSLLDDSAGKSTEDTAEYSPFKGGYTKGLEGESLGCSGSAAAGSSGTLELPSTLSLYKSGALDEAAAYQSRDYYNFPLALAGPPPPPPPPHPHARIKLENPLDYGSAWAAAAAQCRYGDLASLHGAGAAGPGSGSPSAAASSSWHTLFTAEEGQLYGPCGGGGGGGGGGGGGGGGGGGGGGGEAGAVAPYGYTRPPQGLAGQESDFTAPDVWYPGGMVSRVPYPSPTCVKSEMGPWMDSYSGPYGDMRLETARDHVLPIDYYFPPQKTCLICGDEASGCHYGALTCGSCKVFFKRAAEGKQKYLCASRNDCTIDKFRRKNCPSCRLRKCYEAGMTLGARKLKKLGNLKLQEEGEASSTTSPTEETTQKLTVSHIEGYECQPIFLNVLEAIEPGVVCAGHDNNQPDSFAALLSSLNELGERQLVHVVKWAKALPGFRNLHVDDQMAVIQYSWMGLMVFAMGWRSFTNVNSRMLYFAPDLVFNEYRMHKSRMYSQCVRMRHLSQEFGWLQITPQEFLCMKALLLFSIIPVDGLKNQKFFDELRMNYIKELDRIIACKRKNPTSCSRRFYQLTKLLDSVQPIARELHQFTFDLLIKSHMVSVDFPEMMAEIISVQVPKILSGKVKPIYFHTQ

`CCCC(=O)c1cc(O)c(O)cc1O`: the activation was -9.57% (inactive) in test [1] and 7.26% (inactive) in test [2].

`CC(C)C(C)(C)C(C)(C)C(C)(C)S`: the activation in test [1] was -7.25% (inactive) and 10.8% (inactive). For the same molecule, in test [3], the outcome was inactive.

Regarding `COc1cc(C=O)ccc1O`, in test [3], the result was inactive.

For the molecule `Nc1ccc(O)cc1`, in test [2], the activation was 1.91% (inactive).

As to `O=C(Oc1ccccc1)c1ccccc1O`, the result in test [4] and in test [5] was inactive.

Take `O=C(Nc1ccc(Cl)cc1)Nc1ccc(Cl)c(Cl)c1`: the outcome in test [4] was inactive. In test [2], the activation is 4.25% (inactive).

Turning to `Brc1ccccc1-c1ccccc1`, the activation in test [2] was 8.87% (inactive).

With `O=C(c1ccccc1)c1ccccc1`, the activation in test [1] is 19.2% (inactive) and -0.683% (inactive); in test [2] it was -1.61% (inactive) and 0.77% (inactive). In addition, the result in test [3], in test [6] and in test [5] was inactive. Further, in test [7], the max response was 3.99% and -25%.

With `Cc1cc(C(C)(C)C)c(O)c(C(C)(C)C)c1`, the outcome in test [6] and in test [5] was inactive. In test [2], the activation is -5.33% (inactive) and 4.56% (inactive). Also, the max response in test [7] stood at 13.8%.

`CCCCCCCCCCCC[N+](C)(C)Cc1ccccc1`: the activation in test [1] was -8.21% (inactive); in test [2], 1.25% (inactive). The result in test [3], in test [6] and in test [5] was inactive. In test [7], the max response is 29.6%.

Turning to `O=C(Oc1ccccc1)c1cccc(C(=O)Oc2ccccc2)c1`, the outcome in test [6] and in test [5] was inactive. Further, the activation in test [2] is -8.17% (inactive). For the same molecule, the max response in test [7] amounted to 22.4%.

As for `C1=CC2C3C=CC(C3)C2C1` (stereo not given), in test [2], the activation is -4.75% (inactive).

Take `O=C(NO)c1ccccc1`: the outcome in test [6] and in test [5] was inactive. Moreover, the activation in test [2] is -5.9% (inactive).

For `c1ccc2occc2c1`, the result in test [6] was inactive.

With `CC(C)(C)c1ccc(O)c(O)c1`, the result in test [6] and in test [5] was inactive. Besides, in test [2], the activation was 27.4% (inactive) and -11.3% (inactive). Further, in test [7], the max response was -11.7% and -3.04%.

For `CCCCCCCCCCCCCCCC[n+]1ccccc1`, in test [2], the activation was 4.95% (inactive). Also, the max response in test [7] was found to be 21.5%.

On to `Nc1cccc2c(N)cccc12`, for which the outcome in test [4] and in test [6] was inactive. In addition, the activation in test [1] was -5.98% (inactive) and -0.762% (inactive).

Turning to `CCN(CC)CCOc1ccc(/C(=C(\Cl)c2ccccc2)c2ccccc2)cc1`, the values for the activation in test [1] and in test [2] were -16% (inactive) and 7.97% (inactive), respectively. The result in test [3] and in test [5] was inactive.

`CN1C(=O)c2ccccc2C1=O`: the activation in test [2] is -9.8% (inactive). In test [5], the result was inactive. Besides, in test [7], the max response was -32.8%.

Consider `Cc1ccc(O)cc1`, for which the result in test [6] was inactive. Further, the activation in test [2] is -6.73% (inactive). In addition, the max response in test [7] was -30.2%.

Consider `CC(C)(c1ccc(O)cc1)c1ccc(O)cc1`, for which, in test [7], the max response was -24.6%.

With `COC(=O)c1c(Cl)c(Cl)c(C(=O)OC)c(Cl)c1Cl`, the result in test [4], in test [6] and in test [5] was inactive. The activation in test [2] was -1.01% (inactive). In addition, the max response in test [7] was -8.5%.

On to `CCCCC(CC)COC(=O)c1ccccc1C(=O)O` (stereo not given), for which the outcome in test [5] was inactive. Besides, the max response in test [7] was -31.8%.

As to `OCc1c[nH]c2ccccc12`, in test [1], the activation is -13.7% (inactive). In addition, the result in test [3] and in test [6] was inactive.

Consider `Oc1ccccc1`, for which the result in test [6] was inactive. Besides, in test [7], the max response is -6.84% and 11%.

On to `Cc1ncc(CO)c(CO)c1O`, for which the outcome in test [6] was inactive. In test [7], the max response was found to be 15.2%.
